# Data: PubChem BioAssay (NCATS)
# Records with an inconclusive call do not appear. Where a call stands in place of a potency, no number is given. Calls of active or inactive are those of the source. Unless noted, calls follow the shape of the dose curve; as a rule, active = well fitted curve in the direction sought with a large enough effect; inconclusive = small, poorly fitted or top-dose-only effect, or another doubt; inactive = no such curve, though single readings can be large; an effect the other way counts as inactive or inconclusive.
# Assays:
# [1] = system: Zika virus NS2B-NS3 protease (unlinked complex); test: Primary screen GU Rhodamine qHTS for Zika virus inhibitors: Unlinked NS2B-NS3 protease assay (AID 1347159); also: nearly all actives have a fitted effect of over 60% in size; also: potency is read from the fitted curve at half-maximal effect
# Procedure, shortened: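 Compounds, tested up to 114 microM, were incubated for 15 minutes with 25 nM unlinked NS2B-NS3 protease at pH 8.0. Cleavage of 1.5 microM Rhodamine110 substrate was then followed by fluorescence for 15 minutes.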
# [2] = system: Zika virus NS2B-NS3 protease (linked construct); test: Primary screen NINDS Rhodamine qHTS for Zika virus inhibitors (AID 1347160); also: nearly all actives have a fitted effect of over 55% in size; also: potency is read from the fitted curve at half-maximal effect
# Procedure, shortened: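 Percent inhibition, normalized to uninhibited and enzyme-free controls, is fitted to a 4-parameter Hill equation. Fluorescence change comes from a 15-min cleavage of 1.5 microM bis-peptide Rhodamine110 substrate by 25 nM linked NS2B-NS3 at room temperature.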
# [3] = biological target: Calcium and integrin-binding protein 1 (Homo sapiens) (UniProt Q99828); test: Primary qHTS for Identification of Calcium Integrin Binding Protein 1 (CIB1) Competitor (AID 1508620);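 also: GST tagged CIB1 binding a fluorescein labelled alphaIIb integrin peptide tracer; top concentration of the series differs between compounds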
# Procedure, shortened: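 CIB1-GST (1 uM final) and compound incubated 15 min at room temperature before adding FITC-alphaIIb peptide tracer (100 nM final). Competition for binding read by fluorescence polarization (ex 480, em 540) after another 15 min at room temperature.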
# [4] = Primary qHTS for inhibitors of nuclear receptor binding SET domain protein 2 (NSD2) in an isogenic RCH-ACV NSD2 p.E1099K mutant (9B) (AID 1645876); also: potency is read from the fitted curve at half-maximal effect; nearly all actives have a fitted effect of over 70% in size
# [5] = Primary qHTS for inhibitors of nuclear receptor binding SET domain protein 2 (NSD2) in an RCH-ACV wild type WT cells (2C) (AID 1645877); also: potency is read from the fitted curve at half-maximal effect; nearly all actives have a fitted effect of over 70% in size
# [6] = biological target: Glutathione peroxidase 1 (Homo sapiens) (UniProt P07203); test: Primary qHTS Assay for Inhibitors of Recombinant Selenoprotein Glutathione Peroxidase 1 (GPX1) (AID 1845191); also: nearly all actives have a fitted effect of over 65% in size
# Procedure, shortened: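 10 nM GPX1 + cpd, 30 min RT; start w/ 1 mM GSH, 0.5 mM cumene hydroperoxide, 0.5 mM NADPH, 100 nM GR, 0.01% BSA; buffer 50 mM Tris-HCl pH 7.5, 2 mM EDTA, 150 mM NaCl; Fl 340/450, 0 & 15 min.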
# [7] = biological target: Phospholipid hydroperoxide glutathione peroxidase GPX4 (Homo sapiens) (UniProt P36969); test: Primary qHTS Assay for Inhibitors of Recombinant Selenoprotein Glutathione Peroxidase 4 (GPX4) (AID 1845192); conditions: outcome: dose series up to 50 µM unless noted; also: nearly all actives have a fitted effect of over 65% in size
# Procedure, shortened: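 NADPH consumption, followed by fluorescence at 340/450 nm between 0 and 15 min, reports GPX4 activity via coupled glutathione reductase (100 nM). Enzyme 200 nM was pre-exposed to compound 30 min; 0.5 mM cumene hydroperoxide and 1 mM GSH served as substrates.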
# [8] = system: Nanoluciferase (engineered Oplophorus gracilirostris luciferase); test: Primary Nanoluciferase (NLuc) qHTS assay for identification of artifact compounds. (AID 1845222)
# Procedure, shortened: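 Compounds are pinned into diluted (1:55) conditioned medium of NLuc-expressing S16 cells and held 15 min at room temperature protected from light. Nano-Glo substrate follows, and luminescence is read 5 min later.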
# [9] = qHTS drug screen for cell cycle checkpoint inhibitors in PARPi-resistant BRCA-mutant ovarian cancer cell lines. (AID 1963452; calls by dose curve); conditions: PEO1/OlaR viability, CellTiter-Glo luminescence, 96 h, stronger effect = lower value
# Procedure, shortened: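 PEO1, PEO4 and PEO1/OlaR ovarian cancer cells, 600 per well, exposed 96 h at 37C to a dilution series. Viability read by CellTiter-Glo luminescence, normalized to DMSO and empty wells; activity summarized as Z-AUC.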
# HaCat = test: Cytotoxic Profiling of Annotated Libraries Using Quantitative High-Throughput Screening (AID 1296008); conditions: Five cell lines viability, CellTiter-Glo ATP luminescence, 48-72 h; max response: stronger effect = lower value; also: nearly all actives have a fitted effect of over 60% in size; also: potency is read from the fitted curve at half-maximal effect
# Procedure, shortened: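 Cytotoxicity was measured as CellTiter-Glo ATP luminescence, read after 10 min at room temperature. Compound treatment of the cells lasted 48 or 72 hr at 37 degrees Celsius in a qHTS format.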
# CASKI = test: Primary qHTS to identify gynecologic anti-cancer compounds using libraries of approved drugs and bioactive compounds (AID 1345084); conditions: Gynecologic cancer cell panel viability, ATPlite luminescence, 48 h; series mostly up to 57.5 µM; also: nearly all actives have a fitted effect of over 55% in size; also: potency is read from the fitted curve at half-maximal effect
# Procedure, shortened: (§1)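 ATP-based viability (ATPlite), 1,000 cells/well, 16 h pre-incubation, 48 h compound at 37 C, 5% CO2, 15 min RT before read.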
# Es-2 = test: as above; conditions: Gynecologic cancer cell panel viability, ATPlite luminescence, 48 h; series mostly up to 57.5 µM
# Procedure, shortened: as §1
# Hek293T = test: as above; conditions: Gynecologic cancer cell panel viability, ATPlite luminescence, 48 h, control line for the selectivity index; series mostly up to 57.5 µM
# Procedure, shortened: as §1
# JEG-3 = test: as above; conditions: Gynecologic cancer cell panel viability, ATPlite luminescence, 48 h; series mostly up to 57.5 µM
# Procedure, shortened: as §1
# OV90 = test: as above; conditions: Gynecologic cancer cell panel viability, ATPlite luminescence, 48 h; series mostly up to 57.5 µM
# Procedure, shortened: as §1
# Tov-21-G = test: as above; conditions: Gynecologic cancer cell panel viability, ATPlite luminescence, 48 h; series mostly up to 57.5 µM
# Procedure, shortened: as §1
# [10] = biological target: Luciferin 4-monooxygenase (Photinus pyralis) (UniProt P08659); test: Primary firefly luciferase (FLuc) qHTS assay for identification of artifact compounds. (AID 1845220); also: nearly all actives have a fitted effect of over 60% in size
# Procedure, shortened: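 Cell-free, 1536-well qHTS. Buffer pH 7.6 with 0.01% Tween-20 and 0.05% BSA; 10 uM D-luciferin, 10 uM ATP; 10 nM P. pyralis luciferase; luminescence after 5 min.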
# HeLa = test: Primary qHTS to identify gynecologic anti-cancer compounds using libraries of approved drugs and bioactive compounds (AID 1345084); conditions: Gynecologic cancer cell panel viability, ATPlite luminescence, 48 h; series mostly up to 57.5 µM; also: nearly all actives have a fitted effect of over 55% in size; also: potency is read from the fitted curve at half-maximal effect
# Procedure, shortened: as §1
# C33A = test: as above; conditions: Gynecologic cancer cell panel viability, ATPlite luminescence, 48 h; series mostly up to 57.5 µM
# Procedure, shortened: as §1
# Tov112D = test: as above; conditions: Gynecologic cancer cell panel viability, ATPlite luminescence, 48 h; series mostly up to 57.5 µM
# Procedure, shortened: as §1
# [11] = measured here: PEO1 parental Z-AUC
# Sequence of Calcium and integrin-binding protein 1 (Homo sapiens) (Q99828 whole entry, looked up): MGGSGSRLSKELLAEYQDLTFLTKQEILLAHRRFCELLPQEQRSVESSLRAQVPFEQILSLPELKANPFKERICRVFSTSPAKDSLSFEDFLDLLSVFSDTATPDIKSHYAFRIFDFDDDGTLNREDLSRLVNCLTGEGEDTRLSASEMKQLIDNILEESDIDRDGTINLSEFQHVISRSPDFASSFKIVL
# Sequence of Glutathione peroxidase 1 (Homo sapiens) (P07203 whole entry, looked up): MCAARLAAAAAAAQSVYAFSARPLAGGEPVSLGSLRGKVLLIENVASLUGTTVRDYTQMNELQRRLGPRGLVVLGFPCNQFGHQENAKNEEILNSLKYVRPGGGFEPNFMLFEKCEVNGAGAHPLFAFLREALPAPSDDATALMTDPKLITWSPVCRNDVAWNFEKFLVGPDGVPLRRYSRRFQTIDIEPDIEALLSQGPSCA
# Sequence of Phospholipid hydroperoxide glutathione peroxidase GPX4 (Homo sapiens) (P36969 whole entry, looked up): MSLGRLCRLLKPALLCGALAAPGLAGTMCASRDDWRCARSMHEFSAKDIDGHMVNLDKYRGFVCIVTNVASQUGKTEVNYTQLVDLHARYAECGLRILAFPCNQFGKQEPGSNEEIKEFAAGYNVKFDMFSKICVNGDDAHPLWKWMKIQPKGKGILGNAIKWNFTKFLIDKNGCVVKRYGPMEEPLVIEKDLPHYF
compound,measurement,setting,value
Oc1ccc(Nc2nc(-c3ccc(Cl)cc3)cs2)cc1,Potency,[1],inactive
same,Potency,[2],inactive
same,outcome,[3],inactive
same,Potency,[4],6.61 µM (active)
same,Potency,[5],6.61 µM (active)
same,Potency,[6],inactive
same,Potency,[7],inactive
same,Potency,[8],inactive
same,Z-AUC,[9],-0.146 (inactive)
same,Z-AUC,[9]; [11],0.0588
same,Z-AUC,[9]; measured here: PEO4 Z-AUC,0.0633
same,max response,HaCat,-8.45% (inactive)
same,Potency,CASKI,inactive
same,Potency,Es-2,inactive
same,Potency,Hek293T,inactive
same,Potency,JEG-3,inactive
same,Potency,OV90,inactive
same,Potency,Tov-21-G,inactive
Cc1cc(C)c(-c2csc(NC(=O)c3ccccc3)n2)c(C)c1,Potency,[1],inactive
same,Potency,[2],inactive
same,outcome,[3],inactive
same,Potency,[4],4.09 µM (active)
same,Potency,[5],4.09 µM (active)
same,Potency,[6],inactive
same,Potency,[7],inactive
same,Potency,[10],inactive
same,Potency,[8],inactive
same,Potency,Es-2,inactive
same,Potency,HeLa,inactive
same,Potency,JEG-3,inactive
same,Potency,OV90,inactive
same,Potency,Tov-21-G,inactive
C=CC(=O)Nc1cc(Nc2nccc(-c3cn(C)c4ccccc34)n2)c(OC)cc1N(C)CCN(C)C,Potency,[1],inactive
same,Potency,[2],inactive
same,outcome,[3],inactive
same,Potency,[4],3.32 µM (active)
same,Potency,[5],2.95 µM (active)
same,Potency,[6],inactive
same,Potency,[7],inactive
same,Potency,[10],inactive
same,Potency,[8],inactive
same,Z-AUC,[9],-0.422 (inactive)
same,Z-AUC,[9]; [11],-0.39
same,Z-AUC,[9]; measured here: PEO4 Z-AUC,-1.1
same,Potency,HaCat,1.03 µM (active)
same,Potency,CASKI,14.1 µM (active)
Cc1cc(N=Nc2ccc(S(=O)(=O)Nc3ccccn3)cc2)c(N)cc1O,Potency,[1],inactive
same,Potency,[2],inactive
same,Potency,[4],8.17 µM (active)
same,Potency,[5],5.78 µM (active)
same,Potency,[6],inactive
same,Potency,C33A,inactive
same,Potency,HeLa,4.47 µM (active)
same,Potency,JEG-3,inactive
CN(CC(=O)N(Cc1ccc(C2CCCCC2)cc1)c1ccc(C(=O)O)cc1)S(=O)(=O)c1c(F)c(F)c(F)c(F)c1F,Potency,[1],2.51 µM (active)
same,Potency,[2],2.82 µM (active)
same,outcome,[3],inactive
same,Potency,[4],7.28 µM (active)
same,Potency,[5],4.59 µM (active)
same,Potency,[6],inactive
same,Potency,[7],inactive
same,Potency,[10],inactive
same,Potency,[8],inactive
same,Potency,Es-2,inactive
same,Potency,JEG-3,25.1 µM (active)
CC(=O)N[C@@H](CC(=O)O)C(=O)N[C@@H](CCC(=O)O)C(=O)N[C@H](C(=O)N[C@@H](CC(=O)O)C(=O)Nc1ccc2c(C)cc(=O)oc2c1)C(C)C,Potency,[1],inactive
same,Potency,[2],inactive
same,Potency,[4],5.78 µM (active)
same,Potency,[5],5.15 µM (active)
same,Potency,[6],inactive
same,Potency,[7],inactive
same,Potency,[8],inactive
same,max response,HaCat,-44.8% (inactive)
same,Potency,HeLa,inactive
same,Potency,Hek293T,inactive
same,Potency,JEG-3,inactive
same,Potency,OV90,inactive
same,Potency,Tov112D,inactive
C=C1[C@@H](C)[C@H]2[C@H](Cc3c[nH]c4ccccc34)NC(=O)[C@]23C(=O)/C=C/C(=O)[C@H](O)/C(C)=C\[C@@H](C)C/C=C/[C@H]3[C@@H]1O,Potency,[1],inactive
same,Potency,[2],inactive
same,outcome,[3],inactive
same,Potency,[4],3.99 µM (active)
same,Potency,[5],0.796 µM (active)
same,Potency,[6],inactive
same,Potency,[7],inactive
same,Potency,[10],inactive
same,Potency,[8],inactive
same,Potency,C33A,inactive
same,Potency,CASKI,inactive
same,Potency,Es-2,inactive
same,Potency,Hek293T,inactive
same,Potency,JEG-3,inactive
same,Potency,OV90,inactive
same,Potency,Tov112D,inactive
